Assay results as given in PubChem BioAssay (Tox21).
Inconclusive results are not listed. Calls of active or inactive are those of the source. Unless noted, calls come from the whole dose curve; as a rule, active = well fitted curve in the direction sought with a large enough effect in the repeat runs; inconclusive = weak or mixed curves; inactive = no such curve, though single readings can be large; an effect the other way counts as inactive or inconclusive.

Experiments:
[1] = A CellTox Green Cytotoxicity Assay to monitor cytotoxicity in HepG2 cells - 8 hour (AID 1224890); note: nearly all actives have a fitted effect of over 45% in size
Method in brief: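 Using 1536-well format, dye-containing HepG2 suspension was seeded, allowed 5 h at 37 C/5% CO2, dosed by pintool with compounds, positive and negative controls, and imaged for fluorescence across 40 h.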

[2] = qHTS assay to identify small molecule antagonists of the estrogen receptor alpha (ER-alpha) signaling pathway using the BG1 cell line in the presence of 0.1 nM 17-beta-estradiol - cell viability counter screen (AID 1259241); note: nearly all actives have a fitted effect of over 40% in size
Method in brief: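 VM7Luc4E2 cells (endogenous full-length ER-alpha, 4xERE-luciferase), cultured 5 days in charcoal-stripped serum, exposed to compounds with 0.1 nM 17beta-estradiol (final) for 22 hr at 37C. Viability read in same wells as live-cell protease fluorescence after 30 min.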

[3] = qHTS assay to identify small molecule antagonists of the androgen receptor (AR) signaling pathway using the MDA cell line in the presence of 0.5 nM R1881 - cell viability counter screen (AID 1259242); note: nearly all actives have a fitted effect of over 45% in size
Method in brief: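 Viability of MDA-kb2 cells was multiplexed with the luciferase AR readout; after 16 hr with compounds and R1881 at 0.5 nM final, CellTiter-Fluor fluorescence was recorded.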

[4] = molecular target: Androgen receptor (Homo sapiens) (UniProt P10275); test: qHTS assay to identify small molecule antagonists of the androgen receptor (AR) signaling pathway using the MDA cell line in the presence of 0.5 nM R1881 (AID 1259243); note: nearly all actives have a fitted effect of over 50% in size
Method in brief: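 Reporter cells cultured without CO2 receive test chemicals, then 0.5 nM R1881 final; after 16 hr at 37C, ONE-Glo is added and light output recorded.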

[5] = qHTS assay to identify small molecule HDAC inhibitors (AID 1259364);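 note: wild-type HCT-116 cells with endogenous class I/II HDAC activity; top concentration of the series differs between compounds; nearly all actives have a fitted effect of over 45% in size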
Method in brief: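 Read-out: luminescence of HDAC-Glo I/II reagent, 30 min RT, reflecting class I/II deacetylase activity in whole HCT-116 cells pre-exposed 2 h to DMSO-dissolved compounds.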

[6] = qHTS assay to identify small molecule HDAC inhibitors - cell viability counter screen (AID 1259365); note: series mostly up to about 92 µM; nearly all actives have a fitted effect of over 50% in size
Method in brief: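 Wild-type HCT-116 cells, 1,500/well, cultured overnight, then compound-treated 2 h at 37 C. Viability measured as ATP luminescence with CellTiter-Glo after 30 min at room temperature.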

[7] = qHTS assay to identify small molecule agonists of the sonic hedgehog signaling (Shh) pathway - cell viability counter screen (AID 1259366); note: nearly all actives have a fitted effect of over 50% in size
Method in brief: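 NIH/3T3-derived Gli1-Luc reporter cells, 2,000 per well, received compound after 4 h and were treated about 23 h at 37C. Viability measured in the same wells by CellTiter-Fluor fluorescence after 1 h.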

[8] = qHTS assay to identify small molecule antagonists of the sonic hedgehog signaling (Shh) pathway - cell viability counter screen (AID 1259367); note: nearly all actives have a fitted effect of over 55% in size
Method in brief: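 After a 4 hr settling period, 3T3 Gli1-Luc cells were treated with DMSO-dissolved chemicals and conditioned medium, kept 24 hr at 37C in 5% CO2, and assayed for viability by CellTiter-Fluor fluorescence following 1 hr reagent incubation.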

[9] = qHTS assay to identify small molecule agonists of the sonic hedgehog signaling (Shh) pathway (AID 1259368; calls by dose curve;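 note: NIH/3T3-derived 3T3Gli1-Luc cells carrying a stable Gli1-driven firefly luciferase reporter; series mostly up to about 92 µM; nearly all actives have a fitted effect of over 15% in size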)
Method in brief: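 A Gli1 transcriptional response element controlled firefly luciferase in 3T3Gli1-Luc cells. Compounds and a positive control were added 4 hr after plating, and cells were incubated a further 24 hr at 37 C before luminescence detection.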

[10] = molecular target: Estrogen receptor beta (Homo sapiens) (UniProt Q92731); test: qHTS assay to identify small molecule agonists of the estrogen receptor beta (ER-beta) signaling pathway (AID 1259377; active = well fitted activation curve with a large enough effect in the signal ratio in the repeat runs, not every such curve was filed as active; the % refers to the signal ratio)
Method in brief: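 ER-beta-UAS-bla HEK293T cells in medium with 2% charcoal-stripped FBS were exposed to compounds for 16 h at 37C. Beta-lactamase reporter activity was read as fluorescence after 2 h with LiveBLAzer B/G FRET substrate at room temperature.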

[11] = molecular target: Estrogen receptor beta (Homo sapiens) (UniProt Q92731); test: qHTS assay to identify small molecule antagonists of the estrogen receptor beta (ER-beta) signaling pathway (AID 1259378; active = well fitted inhibition curve with a large enough effect in the signal ratio in the repeat runs, not every such curve was filed as active; the % refers to the signal ratio)
Method in brief: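 ER-beta-UAS-bla HEK293T (GripTite) cells in 2% charcoal-stripped FBS medium were preincubated 6 hr at 37C, dosed with compound, then stimulated with 1 nM E2 (final) for 16 hr; beta-lactamase reporter read by B/G FRET fluorescence after 2 hr substrate loading.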

[12] = qHTS assay to identify small molecule agonists of the androgen receptor (AR) signaling pathway in the presence of an antagonist - cell viability counter screen (AID 1259379);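 note: MDA-kb2 human breast cancer cells carrying an MMTV luciferase reporter; series mostly up to about 92 µM; nearly all actives have a fitted effect of over 25% in size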
Method in brief: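 Seed MDA-kb2 at 3,000 cells/well; incubate 5 hr, 37C, 0% CO2. Add nilutamide to 3.0uM final, then pin compounds at 15 concentrations. Incubate 16 hr. Add CellTiter-Fluor at 15 hr, read fluorescence after 1 hr.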

[13] = qHTS assay to identify small molecule agonists of the estrogen receptor beta (ER-beta) signaling pathway - cell viability counter screen (AID 1259380); note: nearly all actives have a fitted effect of over 30% in size
Method in brief: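 CellTiter-Glo read, 30 min RT, same wells as bla assay; cells ER-beta-UAS-bla HEK293T; 16 hr compound, 37C; medium 2% charcoal-stripped FBS.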

[14] = molecular target: Androgen receptor (Homo sapiens) (UniProt P10275); test: qHTS assay to identify small molecule agonists of the androgen receptor (AR) signaling pathway in the presence of an antagonist (AID 1259381; calls by dose curve; note: nearly all actives have a fitted effect of over 15% in size)
Method in brief: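 Test compounds at 15 concentrations were incubated for 16hr with MDA-kb2 reporter cells in presence of 3.0uM nilutamide (final). Signal: ONE-Glo luciferase luminescence.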

[15] = qHTS assay to identify small molecule antagonists of the estrogen receptor beta (ER-beta) signaling pathway - cell viability counter screen (AID 1259382); note: series mostly up to about 92 µM; nearly all actives have a fitted effect of over 55% in size
Method in brief: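 In this multiplexed counter screen, cells were seeded at 2,000 per well in medium with 2% charcoal-stripped FBS and incubated 6 hr before compound and 1nM final E2 were added. Sixteen hours later, ATP-based luminescence reported viability.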

[16] = qHTS assay to identify small molecule agonists or antagonists of the thyroid stimulating hormone receptor (TSHR) signaling pathway - wild type cell line counter screen (AID 1259384; calls by dose curve)
Method in brief: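 Wild-type HEK293 cells were plated 18 h at 37 C/5% CO2, pin-dosed with compound plus Ro20-1724 medium, held 30 min at room temperature, then given cAMP-d2 and anti-cAMP-cryptate; fluorescence was read after 1 h. Fifteen concentrations, triplicate.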

[17] = molecular target: Estrogen receptor (Homo sapiens) (UniProt P03372); test: qHTS assay to identify small molecule antagonists of the estrogen receptor alpha (ER-alpha) signaling pathway using the BG1 cell line in the presence of 0.1 nM 17-beta-estradiol (AID 1259244); note: nearly all actives have a fitted effect of over 50% in size
Method in brief: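 Estradiol at 0.1 nM (final) stimulates the endogenous ER-alpha of VM7Luc4E2 cells carrying an ERE-driven luciferase; compounds are co-incubated 22 h at 37C and luciferase output quantified by luminescence.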

[18] = qHTS assay to identify small molecule antagonists of the sonic hedgehog signaling (Shh) pathway (AID 1259369; calls by dose curve; note: nearly all actives have a fitted effect of over 45% in size)
Method in brief: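 For antagonist detection, the reporter line received test compounds together with conditioned medium, incubated 24hr at 37 C, 5% CO2, then luminescence was recorded following 30min room-temperature luciferase reagent incubation.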

[19] = molecular target: Estrogen receptor (Homo sapiens) (UniProt P03372); test: qHTS assay to identify small molecule agonists of the estrogen receptor alpha (ER-alpha) signaling pathway in the presence of an antagonist (AID 1259383; calls by dose curve; note: top concentration of the series differs between compounds; nearly all actives have a fitted effect of over 15% in size)
Method in brief: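 Stably transfected VM7Luc4E2 reporter cells, kept 5 days in charcoal-stripped serum, received ICI-182,780 at 10.0nM final before compound addition. Following 22hr incubation at 37C and 5% CO2, luciferase signal was read by luminescence.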

[20] = qHTS assay to identify small molecule phospholipidosis (PLD) inducers (AID 1259344; active = well fitted curve in the direction sought with a large enough effect; an effect the other way counts as inactive or inconclusive)
Method in brief: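 HepG2 cells grown on collagen I take up LipidTOX Red while exposed to compound for 24 h; after fixation they are imaged at 20x and pit metrics are extracted.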

Measured: Potency

Chain of Estrogen receptor (Homo sapiens) (P03372 whole entry, looked up): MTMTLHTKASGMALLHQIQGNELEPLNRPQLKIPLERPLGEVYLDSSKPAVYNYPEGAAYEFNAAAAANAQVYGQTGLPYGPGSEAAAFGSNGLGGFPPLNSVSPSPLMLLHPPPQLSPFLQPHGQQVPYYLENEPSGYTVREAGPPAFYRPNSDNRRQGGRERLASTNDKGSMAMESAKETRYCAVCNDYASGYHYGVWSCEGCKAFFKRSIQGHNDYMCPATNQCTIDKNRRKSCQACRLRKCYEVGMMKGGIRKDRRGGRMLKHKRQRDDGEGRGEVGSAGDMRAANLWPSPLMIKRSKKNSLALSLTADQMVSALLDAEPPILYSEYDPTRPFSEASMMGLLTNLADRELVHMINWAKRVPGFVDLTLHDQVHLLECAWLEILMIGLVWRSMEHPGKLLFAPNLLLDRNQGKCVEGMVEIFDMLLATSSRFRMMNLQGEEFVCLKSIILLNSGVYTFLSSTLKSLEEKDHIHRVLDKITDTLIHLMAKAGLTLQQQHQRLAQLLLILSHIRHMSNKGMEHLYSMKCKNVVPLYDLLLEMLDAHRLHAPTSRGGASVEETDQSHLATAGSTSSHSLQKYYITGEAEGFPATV
Chain of Estrogen receptor beta (Homo sapiens) (Q92731 whole entry, looked up): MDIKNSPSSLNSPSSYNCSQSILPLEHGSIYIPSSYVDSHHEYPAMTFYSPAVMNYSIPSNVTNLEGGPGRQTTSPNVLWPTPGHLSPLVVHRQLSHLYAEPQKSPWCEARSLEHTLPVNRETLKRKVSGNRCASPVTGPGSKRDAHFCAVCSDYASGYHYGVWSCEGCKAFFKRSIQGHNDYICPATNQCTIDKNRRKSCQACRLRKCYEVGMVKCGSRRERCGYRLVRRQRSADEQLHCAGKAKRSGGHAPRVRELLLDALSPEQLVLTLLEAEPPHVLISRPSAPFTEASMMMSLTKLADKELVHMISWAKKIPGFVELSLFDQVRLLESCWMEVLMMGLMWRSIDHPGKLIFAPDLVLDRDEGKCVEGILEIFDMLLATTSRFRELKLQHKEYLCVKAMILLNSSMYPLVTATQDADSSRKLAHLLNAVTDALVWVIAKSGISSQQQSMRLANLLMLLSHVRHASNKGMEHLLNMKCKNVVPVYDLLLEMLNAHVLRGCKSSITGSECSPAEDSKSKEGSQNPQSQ
Chain of Androgen receptor (Homo sapiens) (P10275 whole entry, looked up): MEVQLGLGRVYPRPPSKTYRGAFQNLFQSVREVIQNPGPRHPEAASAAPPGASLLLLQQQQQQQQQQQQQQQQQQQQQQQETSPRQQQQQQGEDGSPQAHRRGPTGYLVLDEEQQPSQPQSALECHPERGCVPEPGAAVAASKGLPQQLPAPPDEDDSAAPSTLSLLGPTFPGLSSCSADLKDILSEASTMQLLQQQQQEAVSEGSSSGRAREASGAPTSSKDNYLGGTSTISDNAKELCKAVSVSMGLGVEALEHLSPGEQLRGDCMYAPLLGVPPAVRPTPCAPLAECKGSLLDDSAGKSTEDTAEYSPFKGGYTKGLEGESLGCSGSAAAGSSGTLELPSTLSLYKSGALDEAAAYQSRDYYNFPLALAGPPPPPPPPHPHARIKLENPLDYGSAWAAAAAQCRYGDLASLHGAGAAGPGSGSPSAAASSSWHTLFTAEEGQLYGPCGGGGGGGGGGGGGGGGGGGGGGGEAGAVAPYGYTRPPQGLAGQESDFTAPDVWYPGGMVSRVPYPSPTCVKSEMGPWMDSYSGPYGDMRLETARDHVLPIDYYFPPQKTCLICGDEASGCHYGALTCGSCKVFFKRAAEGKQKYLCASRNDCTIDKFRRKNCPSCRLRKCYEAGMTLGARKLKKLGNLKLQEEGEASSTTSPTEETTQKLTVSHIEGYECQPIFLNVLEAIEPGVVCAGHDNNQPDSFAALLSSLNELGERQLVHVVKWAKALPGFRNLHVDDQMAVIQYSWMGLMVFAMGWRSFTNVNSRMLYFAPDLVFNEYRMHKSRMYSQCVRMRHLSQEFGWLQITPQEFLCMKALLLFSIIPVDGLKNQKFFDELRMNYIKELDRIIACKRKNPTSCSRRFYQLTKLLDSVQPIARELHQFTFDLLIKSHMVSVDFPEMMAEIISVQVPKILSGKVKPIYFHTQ

CC/C=C\CC1=C(C)CCC1=O
not listed: [17] | [18] | [19] | [20]
inactive: all other assays above

C[C@@H](Oc1ccc(CNC(=O)c2cccnc2Oc2ccc3c(c2)OCO3)c(F)c1)C(=O)O
not listed: [4] | [14] | [16] | [20]
inactive: all other assays above

CCOc1cc(NC(C)=O)ccc1C(=O)OC
not listed: [4] | [10] | [11] | [14]
inactive: all other assays above

COc1cc2c(cc1OC)[C@@H]1CC(=O)[C@@H](CC(C)C)CN1CC2
not listed: [4] | [11] | [14] | [18]
inactive: all other assays above

CNS(=O)(=O)CCc1ccc2[nH]cc(C3CCN(C)CC3)c2c1
not listed: [4] | [14]
inactive: all other assays above

O=C1CCCC(=O)O1
not listed: [4] | [14] | [20]
inactive: all other assays above

CC(=O)CCCCn1c(=O)c2c(ncn2C)n(C)c1=O
not listed: [4] | [14] | [19]
inactive: all other assays above

CN1C(C)(C)CCCC1(C)C
not listed: [4] | [10] | [11] | [14]
inactive: all other assays above
